The nature of experiment [1]: ATG_GRE_CIS: Attagene CIS-FACTORIAL HepG2 Assay for human Glucocorticoid Response Elements (GRE) (AID 2282947). To be noted: HepG2 GRE cis-reporter, Attagene multiplex mRNA; actives raise or lower the signal. The gist of the method: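 Transient MRTU transfection of human HepG2 liver cells; cis-regulated reporters report endogenous factors. 24 h dosing → RNA isolation → RT-PCR → 6-FAM primer extension → HpaI cut → CE fragment analysis. Bidirectional fit, DMSO negative control.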

Experiment [2] can be described thus: ATG_ISRE_CIS: Attagene CIS-FACTORIAL HepG2 Assay for human Interferon Regulatory Factor 1 (IRF1) binding to an Interferon-Stimulated Response Element (ISRE) (AID 2282948). To be noted: HepG2 ISRE cis-reporter (Attagene), mRNA transcription readout; actives raise or lower the signal. The gist of the method: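 Transfected HepG2 (multiple reporter transcription units, cis elements) dosed 24 h. RNA → oligo(dT) RT → PCR → 6-FAM primer extension → HpaI → CE. DMSO = negative control/baseline.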

The nature of experiment [3]: ATG_M_32_CIS: Attagene CIS-FACTORIAL HepG2 Assay for M32 Transcription Factor (Internal Marker) (AID 2282949).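 Further: background control marker of the multiplexed CIS panel rather than a real target.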 To be noted: HepG2 Attagene cis-factorial M32 reporter, mRNA; actives raise or lower the signal. The gist of the method: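 HepG2 cells transiently transfected with multiplexed cis-regulated reporter units, dosed 24 h. Reporter mRNA quantified by RT-PCR, 6-FAM labelling, HpaI digestion and capillary electrophoresis; bidirectional fit vs DMSO.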

Experiment [4] can be described thus: ATG_M_06_CIS: Attagene CIS-FACTORIAL HepG2 Assay for M06 Transcription Factor (Internal Marker) (AID 2282950). To be noted: HepG2 Attagene CIS-FACTORIAL M06 internal marker reporter; actives raise or lower the signal. The gist of the method:
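Internal background marker within multiplexed cis-reporter HepG2 system. Cells transiently transfected, dosed 24 h; reporter mRNA measured by RT-PCR, HpaI digestion and capillary electrophoresis. Bidirectional fit relative to DMSO.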

For experiment [5], the target named is Hypoxia-inducible factor 1-alpha (Homo sapiens) (UniProt Q16665). As to the kind of experiment: ATG_HIF1a_CIS: Attagene CIS-FACTORIAL HepG2 Assay for human Hypoxia Inducible Factor 1 (HIF1A) (AID 2282951). To be noted: HepG2 Attagene cis-factorial HIF1a reporter transcription; actives raise or lower the signal. The gist of the method:
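After 24 h chemical exposure of reporter-transfected HepG2 cells, reporter cDNA was PCR-amplified, labelled by 6-FAM primer extension (2 min 95 C, 20 s 68 C, 10 min 72 C), HpaI-cut (2 h, 37 C) and analysed by CE.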

The target in experiment [6] is Hepatocyte nuclear factor 6 (Homo sapiens) (UniProt Q9UBC0). The experiment can be described thus: ATG_HNF6_CIS: Attagene CIS-FACTORIAL HepG2 Assay for human Hepatocyte Nuclear Factor 6 (HNF6) (AID 2282952). To be noted: HepG2 Attagene cis-factorial HNF6 reporter transcription; actives raise or lower the signal. The gist of the method: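 Reporter mRNA induction or loss in HepG2 after 24 h exposure; transient cis-MRTU transfection; fragments quantified by capillary electrophoresis; bidirectional analysis, DMSO as negative control.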
Chain of Hepatocyte nuclear factor 6 (Homo sapiens) (Q9UBC0 whole entry, looked up, the tested form may be a part): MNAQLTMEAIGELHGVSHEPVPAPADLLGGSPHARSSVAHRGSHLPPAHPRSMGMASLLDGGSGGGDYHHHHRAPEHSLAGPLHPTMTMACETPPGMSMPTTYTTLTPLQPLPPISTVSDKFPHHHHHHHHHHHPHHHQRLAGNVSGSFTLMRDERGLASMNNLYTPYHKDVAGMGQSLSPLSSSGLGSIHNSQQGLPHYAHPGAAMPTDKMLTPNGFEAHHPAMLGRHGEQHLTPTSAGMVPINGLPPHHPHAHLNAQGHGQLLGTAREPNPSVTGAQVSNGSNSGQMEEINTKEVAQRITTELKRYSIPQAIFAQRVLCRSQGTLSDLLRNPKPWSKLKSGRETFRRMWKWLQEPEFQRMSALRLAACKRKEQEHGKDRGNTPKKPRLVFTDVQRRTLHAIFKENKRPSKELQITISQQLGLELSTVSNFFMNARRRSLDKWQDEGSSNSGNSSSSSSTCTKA

The target in experiment [7] is Heat shock factor protein 1 (Homo sapiens) (UniProt Q00613). As to the kind of experiment: ATG_HSE_CIS: Attagene CIS-FACTORIAL HepG2 Assay for human Heat Shock Transcription Factor 1 (HSE) (AID 2282953). To be noted: HepG2 HSE cis-reporter, Attagene RNA transcription; actives raise or lower the signal. The gist of the method: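 HepG2 cells transfected with cis-promoter reporter units sensing endogenous transcription factor activity; reporter mRNA quantified 24 h post-dose by RT-PCR and capillary electrophoresis of 6-FAM-labelled products. Bidirectional fitting against DMSO.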
Chain of Heat shock factor protein 1 (Homo sapiens) (Q00613 whole entry, looked up): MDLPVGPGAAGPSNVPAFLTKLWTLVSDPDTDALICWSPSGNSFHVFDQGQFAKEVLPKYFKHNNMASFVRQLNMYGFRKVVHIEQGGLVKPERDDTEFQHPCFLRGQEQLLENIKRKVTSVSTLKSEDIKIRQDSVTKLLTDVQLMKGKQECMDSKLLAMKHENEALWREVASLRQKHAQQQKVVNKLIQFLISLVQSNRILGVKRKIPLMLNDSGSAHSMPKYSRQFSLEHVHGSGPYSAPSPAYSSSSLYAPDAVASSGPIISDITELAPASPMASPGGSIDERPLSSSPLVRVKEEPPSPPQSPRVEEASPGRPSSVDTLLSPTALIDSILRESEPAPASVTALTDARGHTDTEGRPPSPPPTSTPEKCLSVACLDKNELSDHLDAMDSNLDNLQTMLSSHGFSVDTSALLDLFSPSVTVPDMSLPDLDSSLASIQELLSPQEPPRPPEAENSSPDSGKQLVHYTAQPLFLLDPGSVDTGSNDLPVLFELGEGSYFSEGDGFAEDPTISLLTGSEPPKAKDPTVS

Experiment [8] can be described thus: ATG_MRE_CIS: Attagene CIS-FACTORIAL HepG2 Assay for human Metal Responsive Element (MRE) (AID 2282954). To be noted: HepG2 MRE cis-reporter transcription, Attagene multiplex; actives raise or lower the signal. The gist of the method:
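Transient MRTU transfection of HepG2 (FuGene 6); 24 h dosing; total RNA → oligo(dT) RT, PCR, 6-FAM primer extension, HpaI cut, CE. Bidirectional fit vs DMSO.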

A short description of experiment [9]: ATG_PBREM_CIS: Attagene CIS-FACTORIAL HepG2 Assay for human Phenobarbital-responsive Enhancer Module (PBREM) (AID 2282955). To be noted: HepG2 PBREM cis-reporter, Attagene multiplexed transcription; actives raise or lower the signal. The gist of the method: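 Measures endogenous factor action on a phenobarbital-responsive enhancer module. HepG2 transiently carrying cis reporters, 24 h treatment, mRNA read-out by RT-PCR plus capillary electrophoresis.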

The target of experiment [10] is Paired box protein Pax-6 (Homo sapiens) (UniProt P26367). As to the kind of experiment: ATG_Pax6_CIS: Attagene CIS-FACTORIAL HepG2 Assay for human Paired Box 6 (PAX6) (AID 2282956). To be noted: HepG2 CIS-FACTORIAL PAX6 reporter transcription, RNA readout; actives raise or lower the signal. The gist of the method: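 Transient MRTU transfection of HepG2 → compound exposure 24 h → TriZol RNA, oligo(dT) RT → PCR, 6-FAM primer extension, HpaI cut → capillary electrophoresis; activity fitted both directions against DMSO.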
Chain of Paired box protein Pax-6 (Homo sapiens) (P26367 whole entry, looked up): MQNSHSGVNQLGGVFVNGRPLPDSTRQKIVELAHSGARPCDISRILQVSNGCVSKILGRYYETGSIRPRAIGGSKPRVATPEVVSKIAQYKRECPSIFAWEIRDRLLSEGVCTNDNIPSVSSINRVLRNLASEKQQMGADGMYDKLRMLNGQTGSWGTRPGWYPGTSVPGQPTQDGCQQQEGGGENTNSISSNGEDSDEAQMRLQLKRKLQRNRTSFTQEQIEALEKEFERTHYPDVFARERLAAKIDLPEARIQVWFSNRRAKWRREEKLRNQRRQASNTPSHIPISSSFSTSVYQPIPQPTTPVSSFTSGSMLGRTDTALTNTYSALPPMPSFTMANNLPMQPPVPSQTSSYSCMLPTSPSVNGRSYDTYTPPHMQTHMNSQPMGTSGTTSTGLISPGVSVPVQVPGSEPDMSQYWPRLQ

Experiment [11] in a line: ATG_PXRE_CIS: Attagene CIS-FACTORIAL HepG2 Assay for human Pregnane X Receptor Element (PXRE) (AID 2282957). To be noted: HepG2 Attagene CIS-FACTORIAL PXRE reporter, mRNA; actives raise or lower the signal. The gist of the method: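 Transiently transfected HepG2 cells were dosed and incubated for 24 h. RNA was then isolated, DNase-treated, reverse-transcribed and reporter sequences amplified. Labeled, HpaI-digested fragments were quantified by capillary electrophoresis against DMSO.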

Experiment [12] in a line: ATG_PPRE_CIS: Attagene CIS-FACTORIAL HepG2 Assay for human Peroxisome Proliferator-activated Response Element (PPRE) (AID 2282958). To be noted: HepG2 PPRE cis-element reporter, Attagene transcription factor profiling; actives raise or lower the signal. The gist of the method: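 PPRE activity in HepG2: transient cis-reporter transfection, 24 h compound incubation, reporter mRNA by RT-PCR and CE fluorescence; gain/loss fitted against DMSO.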

The nature of experiment [13]: ATG_RORE_CIS: Attagene CIS-FACTORIAL HepG2 Assay for human RAR-related Orphan Receptor Element (RORE) (AID 2282959). To be noted: HepG2 Attagene cis-factorial RORE reporter, mRNA; actives raise or lower the signal. The gist of the method:
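A 24-hour exposure of transfected HepG2 hepatoma cells precedes RNA isolation and reporter RT-PCR. Labeled products are digested with HpaI and resolved by capillary electrophoresis, with gain or loss of signal scored relative to DMSO.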

Experiment [14] is described as follows: ATG_Sox_CIS: Attagene CIS-FACTORIAL HepG2 Assay for human SRY-box transcription factor (SOX) (AID 2282960). To be noted: HepG2 Attagene cis-factorial SOX reporter, mRNA; actives raise or lower the signal. The gist of the method: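 HepG2, cis reporter units, 24 h exposure. Reporter mRNA: RT-PCR → FAM labelling → HpaI → CE fluorescence. Bidirectional fit vs DMSO.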

In experiment [15] the target is Transcription factor Sp1 (Homo sapiens) (UniProt P08047). The experiment can be described thus: ATG_Sp1_CIS: Attagene CIS-FACTORIAL HepG2 Assay for human Specificity Protein 1 (Sp1) (AID 2282961). To be noted: HepG2 Sp1 cis-reporter transcription, actives raise or lower the signal. The gist of the method:
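Liver-derived HepG2 cells, cis-element reporter library, 24 h treatment; RNA isolated, cDNA amplified with reporter-specific primers, FAM-labeled fragments sized on capillary analyzer. DMSO baseline, bidirectional curve fit.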

Experiment [16] is described as follows: ATG_SREBP_CIS: Attagene CIS-FACTORIAL HepG2 Assay for human Sterol Regulatory Element Binding (SREBP) (AID 2282962). To be noted: HepG2 Attagene cis-factorial SREBP reporter, mRNA; actives raise or lower the signal. The gist of the method: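 Transfected HepG2 (cis-regulated reporter library, endogenous TFs) → compound 24 h → total RNA → oligo(dT) RT → reporter-specific PCR → FAM primer extension, HpaI cut → CE fluorescence. Fit bidirectional vs DMSO.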

The target of experiment [17] is Signal transducer and activator of transcription 3 (Homo sapiens) (UniProt P40763). The experiment can be described thus: ATG_STAT3_CIS: Attagene CIS-FACTORIAL HepG2 Assay for human Signal Transducer and Activator of Transcription 3 (STAT3) (AID 2282963). To be noted: HepG2, Attagene cis-factorial STAT3 reporter transcription; actives raise or lower the signal. The gist of the method:
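Endogenous STAT3-responsive cis-element activity was read in transiently transfected HepG2 cells after 24 h treatment. Reporter transcripts were quantified via RT-PCR and capillary electrophoresis, with DMSO as negative control and bidirectional curve fitting.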

The nature of experiment [18]: ATG_TA_CIS: Attagene CIS-FACTORIAL HepG2 Assay for human TA Basal Promoter (AID 2282964). To be noted: HepG2 Attagene CIS-factorial TA basal promoter reporter; actives raise or lower the signal. The gist of the method: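 HepG2 cells transiently transfected with multiple reporter units under cis promoter elements, reporting endogenous transcription factor activity; this endpoint tracks the TA basal promoter as background control. Reporter mRNA after 24 h dosing measured by RT-PCR/capillary electrophoresis; bidirectional fits versus DMSO.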

Experiment [19] is described as follows: ATG_TCF_b_cat_CIS: Attagene CIS-FACTORIAL HepG2 Assay for human T-Cell-Factor with beta-catenin (TCF/b-cat) (AID 2282965). To be noted: HepG2 TCF/beta-catenin cis-reporter transcription, actives raise or lower the signal. The gist of the method: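 Endogenous transcription factor activity is captured through cis-promoter reporter constructs transiently introduced into human HepG2 liver cells. Induced reporter mRNA is measured after 24 h and fitted bidirectionally relative to DMSO.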

Calls of active or inactive are those of the source. How the source made its calls: active means hit-call score of the fitted dose curve at least 0.9, where 1 is the maximum; inactive means score below 0.9.

Chain of Transcription factor Sp1 (Homo sapiens) (P08047 whole entry, looked up, the tested form may be a part): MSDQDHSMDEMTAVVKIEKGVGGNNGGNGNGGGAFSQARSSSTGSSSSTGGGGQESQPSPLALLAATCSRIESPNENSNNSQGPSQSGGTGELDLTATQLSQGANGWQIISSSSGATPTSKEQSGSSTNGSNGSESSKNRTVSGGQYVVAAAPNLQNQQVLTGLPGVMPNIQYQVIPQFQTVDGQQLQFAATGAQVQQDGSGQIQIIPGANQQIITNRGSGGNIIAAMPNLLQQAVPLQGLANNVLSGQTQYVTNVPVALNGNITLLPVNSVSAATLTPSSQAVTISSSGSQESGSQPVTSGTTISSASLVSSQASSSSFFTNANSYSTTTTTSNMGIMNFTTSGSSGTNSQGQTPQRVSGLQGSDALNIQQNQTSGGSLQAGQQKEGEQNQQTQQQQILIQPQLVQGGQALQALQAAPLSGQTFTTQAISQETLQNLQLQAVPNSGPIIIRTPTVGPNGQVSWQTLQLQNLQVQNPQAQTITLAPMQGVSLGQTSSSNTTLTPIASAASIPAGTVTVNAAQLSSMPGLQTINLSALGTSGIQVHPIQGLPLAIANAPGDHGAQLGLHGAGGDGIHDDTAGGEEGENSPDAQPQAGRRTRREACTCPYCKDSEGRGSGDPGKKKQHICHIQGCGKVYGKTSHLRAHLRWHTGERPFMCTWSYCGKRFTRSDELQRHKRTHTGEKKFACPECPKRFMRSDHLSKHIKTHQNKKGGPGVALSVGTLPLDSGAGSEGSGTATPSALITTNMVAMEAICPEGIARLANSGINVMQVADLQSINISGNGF
Chain of Hypoxia-inducible factor 1-alpha (Homo sapiens) (Q16665 whole entry, looked up): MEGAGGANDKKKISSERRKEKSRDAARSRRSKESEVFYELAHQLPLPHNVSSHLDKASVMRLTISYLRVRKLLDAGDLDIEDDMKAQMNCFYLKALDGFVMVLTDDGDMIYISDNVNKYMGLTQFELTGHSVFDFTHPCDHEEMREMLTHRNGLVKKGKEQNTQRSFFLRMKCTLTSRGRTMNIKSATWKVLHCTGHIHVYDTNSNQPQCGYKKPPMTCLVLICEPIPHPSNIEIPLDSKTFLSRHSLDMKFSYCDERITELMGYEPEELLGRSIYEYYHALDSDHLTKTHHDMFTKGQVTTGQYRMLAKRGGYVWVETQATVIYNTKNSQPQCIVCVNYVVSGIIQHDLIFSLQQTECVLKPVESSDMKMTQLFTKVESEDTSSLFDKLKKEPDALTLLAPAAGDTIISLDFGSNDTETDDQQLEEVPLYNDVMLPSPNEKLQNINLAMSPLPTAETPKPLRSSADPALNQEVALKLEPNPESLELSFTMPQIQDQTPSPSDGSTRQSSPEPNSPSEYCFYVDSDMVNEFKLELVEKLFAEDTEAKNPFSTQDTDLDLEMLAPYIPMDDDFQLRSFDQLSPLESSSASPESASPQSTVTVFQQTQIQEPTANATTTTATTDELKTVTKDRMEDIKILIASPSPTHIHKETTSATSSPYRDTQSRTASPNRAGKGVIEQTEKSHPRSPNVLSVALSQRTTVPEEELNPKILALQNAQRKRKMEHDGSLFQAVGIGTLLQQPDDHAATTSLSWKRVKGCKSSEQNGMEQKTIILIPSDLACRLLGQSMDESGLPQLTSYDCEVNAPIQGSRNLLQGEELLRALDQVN
Chain of Signal transducer and activator of transcription 3 (Homo sapiens) (P40763 whole entry, looked up): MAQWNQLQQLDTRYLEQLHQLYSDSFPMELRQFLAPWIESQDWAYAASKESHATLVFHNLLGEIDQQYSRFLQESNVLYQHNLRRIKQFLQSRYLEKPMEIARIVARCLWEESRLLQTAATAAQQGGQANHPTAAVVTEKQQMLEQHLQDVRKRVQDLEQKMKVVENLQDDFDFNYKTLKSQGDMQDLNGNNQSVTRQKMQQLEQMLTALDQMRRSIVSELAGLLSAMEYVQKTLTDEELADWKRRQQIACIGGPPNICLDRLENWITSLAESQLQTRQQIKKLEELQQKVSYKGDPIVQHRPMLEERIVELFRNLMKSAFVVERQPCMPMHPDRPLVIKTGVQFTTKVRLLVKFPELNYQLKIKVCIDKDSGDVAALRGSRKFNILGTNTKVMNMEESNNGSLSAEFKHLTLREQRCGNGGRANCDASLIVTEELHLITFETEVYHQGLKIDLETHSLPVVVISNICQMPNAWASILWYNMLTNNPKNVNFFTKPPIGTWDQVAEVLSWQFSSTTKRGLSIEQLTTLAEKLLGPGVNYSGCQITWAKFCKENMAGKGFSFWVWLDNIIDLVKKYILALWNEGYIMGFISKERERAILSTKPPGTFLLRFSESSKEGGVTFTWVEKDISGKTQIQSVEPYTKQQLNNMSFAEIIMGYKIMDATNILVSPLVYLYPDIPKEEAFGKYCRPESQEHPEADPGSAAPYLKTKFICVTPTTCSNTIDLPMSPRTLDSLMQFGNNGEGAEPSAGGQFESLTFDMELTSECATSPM

By AC50 is commonly meant the concentration giving half of the maximal activity seen. Consider `ClC1=C(Cl)C2(Cl)C3C(Cl)C=CC3C1(Cl)C2(Cl)Cl` (configuration not stated), for which the outcome in experiment [1], in experiment [2], in experiment [3], in experiment [4], in [5] and in [6] was inactive. Also, the result in experiment [7], in [9], in [12], in [13], in experiment [14] and in experiment [16] was inactive. Also, the call in experiment [17], in experiment [18] and in experiment [19] was inactive. Also, the half-maximal activity concentration (AC50) is 127 µM (active) in experiment [8], 139 µM (active) in [10], 7.47 µM (active) in experiment [11] and 168 µM (active) in experiment [15].
Take `N#CC(Br)(Br)C(N)=O`: the result in experiment [2], in experiment [3], in [4], in experiment [5], in [6] and in [7] was inactive. Further, the call in experiment [8], in experiment [10], in experiment [12], in experiment [13], in experiment [14] and in experiment [15] was inactive. Besides, in experiment [18], the outcome was inactive. Also, the concentration at half-maximal activity (AC50) in experiment [11] is 100 µM (active); in experiment [16], 169 µM (active); in experiment [19], 165 µM (active).
`Clc1ccc(Cl)c(Cl)c1`: the call in experiment [2], in experiment [3], in experiment [4], in experiment [5], in experiment [6] and in [8] was inactive. The result in experiment [9], in [10], in experiment [12], in [13], in experiment [14] and in [15] was inactive. The molecule was classed as inactive in experiment [16], in experiment [18] and in [19]. Further, the AC50 in [11] is 58.4 µM (active).
`OCCCBr`: the molecule was called inactive in experiment [1], in experiment [2], in experiment [3], in experiment [4], in [5] and in [6]. Further, the call in experiment [7], in experiment [8], in experiment [9], in experiment [11], in experiment [12] and in experiment [13] was inactive. For the same molecule, the call in [14], in experiment [15], in [16], in [18] and in [19] was inactive.
On to `CC(O)CCO` (configuration not stated), for which the outcome in [2], in experiment [3], in experiment [4], in experiment [5], in [6] and in [7] was inactive. The molecule was called inactive in experiment [8], in experiment [9], in experiment [10], in experiment [12], in experiment [13] and in experiment [14]. The molecule was called inactive in experiment [15], in experiment [16], in experiment [18] and in experiment [19]. Moreover, the AC50 in [11] was 27 µM (active).
As to `O=Cc1ccco1`, the result in experiment [2], in experiment [3], in experiment [4], in [5], in experiment [6] and in [7] was inactive. In addition, the call in experiment [8], in experiment [10], in experiment [11], in experiment [13], in experiment [14] and in experiment [15] was inactive. The result in [16], in [18] and in experiment [19] was inactive.
As for `O=C(Oc1ccc(Br)cc1)N1CCN2CCC1CC2`, the call in [1], in experiment [2], in experiment [3], in experiment [4], in experiment [6] and in [7] was inactive. Further, the call in experiment [8], in [10], in [12], in experiment [14], in experiment [15] and in experiment [16] was inactive. In addition, the result in [17] and in [18] was inactive. The AC50 is 34.6 µM (active) in experiment [5], 26 µM (active) in experiment [11] and 43.3 µM (active) in [19].

(Values after PubChem BioAssay (EPA / NIEHS).)
